# Compound activity: PubChem, Broad Institute
# Mtb BioA inh = M. tuberculosis BioA enzyme inhibitors, primary screen, biochemical, plate reader, single point, HTS | inhibition, % at 9.99 µM | purified M. tuberculosis BioA enzyme | 7,8-diaminopelargonic acid synthase BioA (Mycobacterium tuberculosis) | hit rate 0.096% among 360,000; in the data active means inhibition above about 40%; inconclusive means no clear call, values can overlap the other calls
# Y pestis TopoI = Yersinia pestis topoisomerase I inhibitors, primary screen, biochemical, cleavage product accumulation, plate reader, single point; DNA topoisomerase I (Yersinia pestis CO92); Y. pestis Topo-I cleavage product accumulation; activity, % at 10 µM; hit rate 0.064% among 360,000; AID 504884, 2011; in the data active means activity above about 50%, passing the limit was not always enough; inconclusive means no clear call, values can overlap the other calls
# TcdB GH inh = TcdB glycohydrolase inhibitors, primary screen, biochemical, single point, plate reader; TcdB glycohydrolase enzymatic assay; inhibition, % at 9.99 µM; hit rate 0.24% among 350,000; Toxin B (Clostridioides difficile), P18177; in the data active means inhibition above about 10%
# PrP UTR inh = inhibition of PrP 5' UTR reporter expression | cell-based PrP 5' UTR mRNA reporter, plate reader | inhibition, % (concentration not given with the values) | hit rate 0.35% among 340,000 | AID 488862, 2010; in the data active means inhibition above about 52%; further: 0 = median of the neutral control wells
# PrP UTR cherry = prion 5' UTR mRNA inhibition, cherry-pick retest. shares compounds with PrP UTR inh. cell-based prion protein 5' UTR reporter, plate reader. inhibition, % at 2.5 µM. hit rate 48% among 1,100; in the data active means inhibition above about 54%; inconclusive means no clear call, values can overlap the other calls
# * marks the source's active call; other numbers are inactive results; u = inconclusive; x = no result given; ! = not active in a repeat. Rows were chosen to be rich in hits. Some 0.53% of all compounds tested hit in one or more screens of this group.
SMILES,Mtb BioA inh,Y pestis TopoI,TcdB GH inh,PrP UTR inh,PrP UTR cherry
COC(=O)C(c1ccccc1)C(CC(=O)c1ccccc1)c1ccccc1 (configuration not stated),0,6,0,x,x
Cc1cc2ncc(-c3ccccc3)nc2cc1C,0,1,0,-12,x
O=C(C[C@@H]1CC[C@@H]2[C@H](COC[C@H](O)CN2S(=O)(=O)c2ccccc2)O1)N[C@@H]1CCN(Cc2ccccc2)C1,1,x,0,x,x
COc1ccc(CC(=O)Oc2ccc(C)cc2C)cc1,-1,7,0,-27,x
Cc1nn(-c2nc3ccccc3[nH]2)c(=O)c2ccccc12,x,-16,1,93*,95*
COc1ccc(S(=O)(=O)N[C@H]2CC[C@H](CC(=O)NCCc3ccncc3)O[C@H]2CO)cc1,-6,x,-1,x,x
CN=c1scc(C)n1/N=C/c1ccc(O)cc1,0,-10,x,-46,x
COc1cc(OC)cc(-c2cc3cc4c(cc3cn2)OCO4)c1,-1,-9,x,62*,81*
O=C(COc1ccc(Cl)cc1)NCC(=O)N/N=C/c1cccs1,x,-2,1,63*,-6
O=C(Nc1ccc(OCc2ccccc2Cl)cc1)c1cccnc1,26,24,1,66*,71*
Nc1ccc2oc(-c3cccc4ccccc34)nc2c1,0,-3,x,51*,65*
O=C(C[C@H]1C[C@H]2c3cc(NC(=O)NC4CCCC4)ccc3O[C@H]2[C@@H](CO)O1)NCc1ccccn1,x,x,0,x,x
O=C(Nc1ccc2ccccc2c1)c1cccnc1,17,3,x,-69,x
O=C1NC2C(O)C(O)C(O)C(O)C2c2cc3c(c(O)c21)OCO3 (configuration not stated),x,5,0,61*,83*
Cc1noc(C)c1NC(=O)N[C@H]1CC[C@H](CCNC(=O)C2CCCC2)O[C@H]1CO,2,x,-1,x,x
O=C1C=C(c2ccc(O)cc2)C[C@@H](c2ccc3c(c2)OCO3)C1,1,20,1,67*,2
COc1ccc(S(=O)(=O)Nc2ccc3c(c2)C(=O)N([C@H](C)CO)C[C@@H](C)[C@H](CN(C)Cc2ccc(Cl)c(Cl)c2)OCCCC[C@H](C)O3)cc1,0,x,x,x,x
CC(/C=C1\SC(=O)N(CCCC(=O)O)C1=O)=C\c1ccccc1,-6,5,x,83*,86*
CO[C@H]1CN(C)C(=O)c2cc(NC(C)=O)ccc2OC[C@H](C)N(C(=O)c2cccnc2)C[C@H]1C,0,x,0,x,x
NCCCS(=O)(=O)O,-2,4,1,74*!,-7
Cc1ccc(CNC(=O)c2ccc(NC(=O)C3=CSCCO3)cc2)cc1,0,11,1,-20,x
Oc1ccc(NC(=S)Nc2ccc(O)cc2)cc1,x,-1,9,-26,x
Cc1[nH]n(-c2ccccc2)c(=O)c1C(=O)c1cccc(F)c1,x,-5,1,62*,-21
CCN1[C@H](C(=O)Nc2ccccc2)[C@@H](CO)[C@@H]2Cn3c(ccc(-c4ccc(F)cc4)c3=O)[C@@H]21,x,x,0,x,x
O=C(NCC1CCCO1)c1ccc2c(c1)N(Cc1ccccc1)C(=O)CS2=O (configuration not stated),0,5,1,-16,x
SMILES,Mtb BioA inh,Y pestis TopoI,TcdB GH inh,PrP UTR inh,PrP UTR cherry
O=C(Nc1cc(F)ccc1F)N1CCCCN2[C@H](CO)[C@@H](c3ccc(-c4cncnc4)cc3)[C@@H]2C1,-4,x,0,x,x
C[C@H](CO)N1C[C@H](C)[C@H](CN(C)CC2CCCCC2)OCCCC[C@H](C)Oc2ccc(NC(=O)Nc3ccccc3)cc2C1=O,0,x,-1,x,x
Cc1ccc(NC(=O)C2CCCN(S(=O)(=O)c3cnc[nH]3)C2)c(Br)c1 (configuration not stated),0,-2,1,73*,-1
COc1c(F)c(F)cc2c(=O)c(C(=O)O)cn(C3CC3)c12,-1,2,2,-12,x
O=C(/C=C/Nc1ccccc1Br)c1ccccn1,x,4,x,89*,83*
CCCc1ccc(C(=O)O/N=C(\N)c2ccccn2)cc1,-1,8,1,88*,77*
O=C(c1ccccc1)N1CCSc2sccc2C1=O,0,1,0,58*,40
N#CC1=C(N)OC2=C(CCc3ccccc32)C1c1ccccc1 (configuration not stated),x,28,x,58*,90*
COCCNC(=O)C[C@@H]1C[C@@H]2c3cc(NS(C)(=O)=O)ccc3O[C@@H]2[C@H](CO)O1,-3,x,-2,x,x
CCOc1ccc(S(=O)(=O)Nc2cc(OC)ccc2OC)cc1,x,-2,x,60*,88*
O=c1[nH]nc(-c2cc(-c3ccccc3)nc3ccccc23)o1,1,1,16*,x,x
O=C(c1ccc(F)cc1)C1CCN(Cc2ccccc2F)CC1,0,3,1,x,x
CC(C)(C)C1CCc2c(sc(NC(=O)CSc3ncn[nH]3)c2C#N)C1 (configuration not stated),-1,-3,x,3,x
Cc1csc(N(C(=O)c2ccccc2F)c2ccccc2)n1,x,-1,1,-11,x
COc1ccc(S(=O)(=O)n2nc(-c3ccc(Cl)cc3)cc2N)cc1OC,2,-3,2,56*,1
COc1cc(CC(=O)N(c2ccccc2)c2nc(C)cs2)cc(OC)c1OC,x,1,-1,61*,-8
C[C@H]1CN([C@@H](C)CO)C(=O)c2cc(-c3ccc(C#N)cc3)cnc2O[C@@H]1CN(C)Cc1ccccn1,5,x,-1,x,x
Cc1ccc(OCC(=O)c2cc(C)n(-c3ccccc3)c2C)c([N+](=O)[O-])n1,x,28,x,60*,58*
Cc1ccc(S(=O)(=O)N2C[C@H](O)COC[C@@H]3O[C@H](CC(=O)NCc4ccc5c(c4)OCO5)CC[C@H]32)cc1,1,x,-1,x,x
COC(=O)C(C(=O)OC)C(CC(=O)c1ccc(Br)cc1)c1ccccc1 (configuration not stated),-1,33,14*,-22,x
Cc1cccc(CN2CCN(c3ncccn3)CC2)c1,0,0,13*,-8,x
C[C@@H]1CN([C@@H](C)CO)C(=O)c2cc(NC(=O)Nc3ccc4c(c3)OCO4)ccc2O[C@H]1CN(C)Cc1ccc(-c2ccccc2)cc1,2,x,0,x,x
CCOC(=O)C1=CN(CC2CCCCC2)CCC1=O,0,-2,0,84*,14
COCC(=O)N1C[C@@H](C)[C@@H](OC)CN(C)C(=O)c2ccc(NC(=O)Nc3ccccc3)cc2OC[C@@H]1C,0,x,0,x,x
Cc1ccc(S(=O)(=O)N[C@@H]2CCCN(Cc3cccc(OCCO)c3)C2)cc1,1,x,x,x,x
CC1C(c2ccc3c(c2)OCO3)c2cc3c(cc2OC1N1CCOCC1)OCO3 (configuration not stated),x,-3,11*,-5,x
